Screening results: PubChem, several laboratories
HSP90 inh: blocks HSP90-mediated luciferase refolding in reticulocyte lysate; hit rate 0.91% among 290,000; Rabbit reticulocyte lysate, luciferase refolding luminescence, 3 h; inhibition, % at 5.6 µM; AID 1789;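 active = inhibition above the screen-wide mean plus 3 SD, computed separately per campaign, cut at about 16% in these data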;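 note: inhibitors lower the luminescence because luciferase stays unfolded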
KKLEB cytotox: counter-screen for CF NF-kB inhibitors: cytotoxicity. hit rate 0.36% among 360,000. activity change (cytotoxicity), % at 5 µM. KKLEB CF airway cells viability, ATPlite luminescence, overnight; hits give low values; cells stimulated with P. aeruginosa culture filtrate. AID 602141;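 active = corrected activity change at or below -50% at 5 µM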
Mdm2-MdmX inh: disrupts the human Mdm2-MdmX interaction. O15151+Q00987. SaOS-2 split-luciferase Mdm2/MdmX complementation, luminescence. inhibition, % at 8 µM. hit rate 3% among 330,000;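 active = inhibition of at least 50% at 8 µM in the primary screen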
CF NFkB block: cystic fibrosis NF-kB activation inhibition | KKLEB NF-kB-GFP reporter, PAF-induced, GFP fluorescence overnight | inhibition, % at 5 µM | hit rate 0.86% among 360,000;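 active = at least 50% inhibition at 5 µM, scaled per plate between neutral and stimulator controls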;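 note: PAF is a Pseudomonas aeruginosa culture filtrate used as stimulus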
LGR2 antag: Drosophila LGR2 receptor signaling inhibition | HEK293 LGR2, CRE-luciferase, bursicon-stimulated, 4 h | inhibition, % at 9.99 µM | hit rate 0.35% among 380,000 | AID 720647;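 active = drop in luminescence signal, shown as inhibition above about 50% in the replicate tests, limit read from the data, passing the limit was not always enough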;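 note: agonist challenge used bursicon conditioned medium at about half maximal strength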
Peg3 promoter: Peg3 promoter activity inhibition. HeLa PEG-Prom luciferase reporter, luminescence, overnight. inhibition, % at 20 µM. hit rate 1.7% among 360,000. AID 588405;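 active = inhibition of at least 50% at 20 µM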
Hits are given with their value; 0 = inactive; ? = inconclusive; - = no result shown. Compounds with a hit are over-represented: about 3.6% of the library has one in this group of screens.

SMILES	HSP90 inh	KKLEB cytotox	Mdm2-MdmX inh	CF NFkB block	LGR2 antag	Peg3 promoter
CC(C)NC(=O)N(C)C[C@@H]1Oc2cc(-c3ccncc3)ccc2S(=O)(=O)N([C@H](C)CO)C[C@H]1C	-	-	-	-	0	-
COc1ccc(-c2nc3ccccc3s2)cc1	17.7	0	-	0	80.3	0
C[C@H]1CCCCO[C@@H](CN(C)C(=O)Nc2ccccc2)[C@@H](C)CN([C@@H](C)CO)C(=O)c2cc(NS(=O)(=O)c3cn(C)cn3)ccc2O1	-	-	-	-	0	-
O=C(COC(=O)c1ccccc1)NCc1ccco1	0	-93.5	0	0	-	0
CCOc1ccc(C(F)(F)F)cc1NC(=O)c1ccc(OC)c([N+](=O)[O-])c1	0	0	0	0	0	0
Cn1cccc1Cc1nnc(SCC(=O)N2CCc3ccccc32)n1CCc1ccccc1	22	0	0	0	0	0
Cc1ccc(-c2csc(NC(=O)CSc3nc4ccccc4[nH]3)n2)cc1	0	0	-	0	0	0
O=C(C[C@@H]1CC[C@H]2[C@@H](COC[C@H](O)CN2S(=O)(=O)c2ccccc2)O1)NCc1ccc(-c2ccccc2)cc1	-	-	-	-	0	-
CN(C)C(=O)[C@H]1[C@H](CO)[C@H]2Cn3c(ccc(-c4ccccc4F)c3=O)[C@@H]1N2C(=O)c1cccnc1	-	-	-	-	0	-
CCOc1cc(CNCCc2ccc(S(N)(=O)=O)cc2)ccc1OCc1ccccc1	0	0	-	0	-	0
O=C(/C=C1\NC2(CCCC2)Cc2ccccc21)C(=O)N/N=C/c1ccccc1O	0	0	0	51	0	0
CCCNC(=O)N[C@H]1CC[C@@H](CCn2cc(C3CC3)nn2)O[C@H]1CO	-	-	-	-	0	-
C[C@@H]1CN([C@@H](C)CO)C(=O)c2cc(C3=CCCC3)cnc2O[C@H]1CN(C)C(=O)NC1CCCC1	-	-	-	-	0	-
Cc1ccc2c(c1)N(C(=O)CCC(=O)NCc1ccccc1)CC(C)O2 (configuration not stated)	0	0	0	0	0	0
O=C1N/C(=C/c2ccc(N3CCOCC3)o2)C(=O)N1c1cccc(Cl)c1	0	0	0	67	0	0
COc1cc(/C=N/NC(=O)CCn2cnc(-c3ccccc3)c2-c2ccccc2)ccc1O	0	0	0	0	0	53
Cc1ccc(-c2cc(C(=O)N3CCN(c4ncccn4)CC3)c3cc(Br)ccc3n2)o1	0	0	0	0	0	52.1
COc1cc(OC)c(C(=O)C=Cc2ccc(OC)c(OC)c2)c(OC)c1	-	0	-	0	0	0
NC(=S)NN=Cc1nccc2ccccc12	-	-74	-	87	0	0
Cc1cn([C@H]2C[C@H](O)[C@@H](/C=C/C(=O)NCc3cccc4ccccc34)O2)c(=O)[nH]c1=O	-	-51.6	-	81.1	0	0
CNC[C@@H]1Oc2cc(C#CC3(O)CCCC3)ccc2S(=O)(=O)N([C@@H](C)CO)C[C@@H]1C	-	-	-	-	0	-
COc1ccc(-c2cc(C(=O)Nc3ccc4c(c3)OCO4)no2)cc1	0	0	0	0	0	0
O=C(Nc1cc(Cl)ccc1-n1cncn1)c1ccco1	0	0	0	0	0	0
N#C/C(=C/c1ccc(-c2ccc([N+](=O)[O-])cc2)o1)c1nnc(N2CCOCC2)n1-c1ccccc1	-	0	-	0	0	66.8
COc1ccc(C(=O)C(CCC(CNC(C)(C)C)C(=O)c2ccc(OC)cc2)CNC(C)(C)C)cc1 (configuration not stated)	0	0	-	0	?	105
SMILES	HSP90 inh	KKLEB cytotox	Mdm2-MdmX inh	CF NFkB block	LGR2 antag	Peg3 promoter
Clc1ccc(C(c2nnnn2C2CCCC2)N2CCN(Cc3ccncc3)CC2)cc1 (configuration not stated)	0	0	0	0	0	0
COc1ccccc1C#Cc1ccc2c(c1)O[C@H](CN(C)C(C)=O)[C@H](C)CN([C@H](C)CO)S2(=O)=O	-	-	-	-	0	-
CC(O)CNc1nc2sc3c(c2c(=O)n1CCc1ccccc1)CCCCC3 (configuration not stated)	0	0	0	0	-	0
CCNC(=O)[C@@H]1[C@@H](CO)[C@@H]2Cn3c(ccc(C4=CCCC4)c3=O)[C@H]1N2Cc1cccnc1	-	-	-	-	0	-
CN(C)S(=O)(=O)c1cccc(NC(=S)Nc2cccc3cnccc23)c1	0	0	-	73.1	0	0
CCOC(=O)c1c(-c2ccccc2)csc1NC(=O)c1ccc(N2C(=O)CCC2=O)cc1	0	-57.1	0	69.4	0	0
CC(C)NC(=O)Nc1ccc2c(c1)C(=O)N([C@H](C)CO)C[C@H](C)[C@@H](CN(C)C(=O)c1ccccc1)OCCCC[C@@H](C)O2	-	-	-	-	0	-
C[C@H]1CN([C@@H](C)CO)C(=O)c2cc(-c3ccncc3)cnc2O[C@@H]1CN(C)C(=O)CN1CCOCC1	-	-	-	-	0	-
N#C/C(=C\c1cccc(Br)c1)C(=O)N1CCCCC1	17	0	0	0	0	0
N#Cc1ccccc1Cn1cc(/C=C/[N+](=O)[O-])c2ccccc21	0	0	0	0	69	106
CC(=O)N1[C@@H]2c3ccc(-c4cccc(F)c4)c(=O)n3C[C@H]1[C@H](CO)[C@H]2C(=O)NCCCN(C)C	-	-	-	-	0	-
O=C(CC1CC1)N1[C@H](CO)[C@H](c2ccccc2)C12CN(Cc1cc(F)ccc1F)C2	-	-	-	-	0	-
Cc1cc(=O)[nH]c(NN=Cc2c(Cl)cccc2Cl)n1	-	0	-	0	0	0
C[C@@H]1CN([C@H](C)CO)C(=O)c2cc(-c3ccccc3F)cnc2O[C@@H]1CN(C)Cc1cccc(C(=O)O)c1	-	-	-	-	0	-
O=C1/C(=C/c2ccncc2)CCC/C1=C\c1ccncc1	0	0	-	86.3	95.3	100.9
O=C1NC(=Nc2ccc(Cl)cc2)/C(=C/c2ccco2)S1	0	0	0	0	0	63
COc1cc2c(cc1OC)C(C1C(=O)CCCC1=O)N(C(=O)CCl)CC2 (configuration not stated)	0	0	0	0	0	0
Oc1cc(Nc2ccncc2)cc2cccnc12	-	0	0	0	-	0
C[C@H](CO)N1C[C@H](C)[C@H](CN(C)Cc2ccc3c(c2)OCO3)Oc2ccc(NS(=O)(=O)c3ccccc3)cc2C1=O	-	-	-	-	0	-
C[C@H](CO)N1C[C@H](C)[C@H](CN(C)S(=O)(=O)c2cccs2)Oc2ccc(NC(=O)Cn3cnnn3)cc2C1=O	-	-	-	-	0	-
C[C@@H]1O[C@@H](O[C@H]2[C@H](Oc3cc(O)c4c(c3)OC(c3ccc(O)cc3)CC4=O)O[C@H](CO)[C@@H](O)[C@@H]2O)[C@H](O)[C@H](O)[C@H]1O (some centres not stated)	-	-54.5	0	0	0	0
COc1cccc(N2CCN(C(=O)CCCCCNc3nc(=S)[nH]c4ccccc34)CC2)c1	0	0	0	0	?	63
Cc1ccc2c(c1C)-c1c(ccc(C)c1C)C(=O)C2=O	-	-53	-	86	55	95
CCn1c2ccccc2c2cc(N=C3SC(CC(=O)Nc4ccccc4OC)C(=O)N3C)ccc21 (configuration not stated)	0	0	0	0	-	0
